Source: the supplement of paper PMC10037445
Values joined by “and” are separate entries in the source; they are usually repeats but may differ in a detail not shown here. Identical values can stand only once. In all, about 2,900 compounds were measured (“NF-kB SEAP reporter activity, fold change vs agonist alone”: median about 0.99, highest 2% from about 2.6 on). What follows is part of a selection rich in the highest values, with near analogues and random picks from the rest.

Key:
[1] = test system: RAW-Dual; test: NF-kB SEAP reporter activity, fold change vs agonist alone; higher = enhanced NF-kB activity
Method in brief: (§1)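 Supernatant from RAW-Dual macrophages was read after 20 hours for IRF by QuantiLuc luminescence and for NF-κB by QuantiBlue absorbance at 620 nm. The cells (50,000 cells/well in DMEM, 384-well plates, 37 °C, 5% CO2) had received 50 nL of library stock by pin tool and, 1 h later, a PRR agonist. Reporter activity is expressed relative to agonist-alone wells as fold change, and wells were flagged cytotoxic if IncuCyte confluency was under 70% of agonist controls in both mask sets.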

[2] = test system: RAW-Dual; test: NF-kB SEAP reporter activity, fold change vs agonist alone; cytotoxicity flag (confluency mask): not cytotoxic; higher = enhanced NF-kB activity
Method in brief: as §1

[3] = test system: RAW-Dual; test: NF-kB SEAP reporter activity, fold change vs agonist alone; cytotoxicity flag (confluency mask): cytotoxic (confluency <70% of control); higher = enhanced NF-kB activity
Method in brief: as §1

[4] = library stock concentration (final ~1000-fold dilution): 10 mM, cytotoxicity flag (confluency mask): not cytotoxic, agonist: Imiquimod (TLR7) […]
[5] = library stock concentration (final ~1000-fold dilution): 10 mM, cytotoxicity flag (confluency mask): not cytotoxic, agonist: MPLA (TLR4) […]
[6] = agonist: ODN 1826 (TLR9) 0.5 ug/mL
[7] = agonist: Pam2CSK4 (TLR2/6) 0.1 ug/mL
[8] = agonist: Pam3CSK4 (TLR2/1) 0.1 ug/mL

CCOC(=O)c1ccc(NC2CCCCC2)c(N)c1
NF-kB SEAP reporter activity [1, 4]: 1.14 | NF-kB SEAP reporter activity [1, 5]: 1.57

CCn1cc(C(=O)O)c(=O)c2c(N)c(F)c(NC3CCCCC3)cc21
NF-kB SEAP reporter activity [1, 4]: 1.75 | NF-kB SEAP reporter activity [1, 5]: 1.95

O=C1C2C3CCC(C3)C2C(=O)N1CC1CCCCC1CN1CCN(c2nsc3ccccc23)CC1 (centres undefined)
NF-kB SEAP reporter activity [1, 4]: 0.878 | NF-kB SEAP reporter activity [1, 5]: 1.06

O=C1C2C3CCC(C3)C2C(=O)N1CC1CCCCC1CN1CCN(c2nsc3ccccc23)CC1 (centres undefined) (library stock concentration (final ~1000-fold dilution): 10 mM)
NF-kB SEAP reporter activity ([2]; agonist: LPS (TLR4) 0.1 ug/mL): 0.728 | NF-kB SEAP reporter activity [2, 6]: 0.931 | NF-kB SEAP reporter activity [2, 7]: 0.983 | NF-kB SEAP reporter activity [2, 8]: 1.07

Cl.Nc1ccc(Cl)cc1C(=O)C(F)(F)F (library stock concentration (final ~1000-fold dilution): 10 mM)
NF-kB SEAP reporter activity ([2]; agonist: LPS (TLR4) 0.1 ug/mL): 1.2 | NF-kB SEAP reporter activity [2, 6]: 1.04 | NF-kB SEAP reporter activity [2, 7]: 1.01 | NF-kB SEAP reporter activity [2, 8]: 0.971

O=C(Nc1cc(C(F)(F)F)ccc1N1CCCCC1)c1ccncc1
NF-kB SEAP reporter activity [1, 4]: 0.957 | NF-kB SEAP reporter activity [1, 5]: 1.01

Cc1oncc1C(=O)Nc1ccc(C(F)(F)F)cc1 (library stock concentration (final ~1000-fold dilution): 10 mM)
NF-kB SEAP reporter activity ([2]; agonist: LPS (TLR4) 0.1 ug/mL): 0.926 | NF-kB SEAP reporter activity [2, 6]: 1.24 | NF-kB SEAP reporter activity [2, 7]: 0.908 | NF-kB SEAP reporter activity [2, 8]: 1.07

O=C(Nc1cc(C(F)(F)F)ccc1C(F)(F)F)c1cc(Br)ccc1O (library stock concentration (final ~1000-fold dilution): 10 mM)
NF-kB SEAP reporter activity ([3]; agonist: LPS (TLR4) 0.1 ug/mL): 2.68 | NF-kB SEAP reporter activity [3, 6]: 1.82 | NF-kB SEAP reporter activity [3, 7]: 0.573 | NF-kB SEAP reporter activity [3, 8]: 0.839

Cl.NCCOc1ccc(Cl)cc1C(=O)Nc1ccc([N+](=O)[O-])cc1Cl (library stock concentration (final ~1000-fold dilution): 10 mM)
NF-kB SEAP reporter activity ([2]; agonist: LPS (TLR4) 0.1 ug/mL): 1.29 | NF-kB SEAP reporter activity [2, 6]: 0.59 | NF-kB SEAP reporter activity [2, 7]: 0.918 | NF-kB SEAP reporter activity [2, 8]: 0.91

Cl.Nc1ccc(Cl)cc1C(=O)C(F)(F)F
NF-kB SEAP reporter activity [1, 5]: 1.24

O=C(Nc1ccc([N+](=O)[O-])cc1Cl)c1cc(Cl)ccc1O (library stock concentration (final ~1000-fold dilution): 10 mM)
NF-kB SEAP reporter activity ([2]; agonist: LPS (TLR4) 0.1 ug/mL): 6.96 | NF-kB SEAP reporter activity [2, 6]: 0.713 | NF-kB SEAP reporter activity [2, 7]: 0.379 | NF-kB SEAP reporter activity [2, 8]: 0.527

O=C(Nc1cc(C(F)(F)F)ccc1N1CCCCC1)c1ccncc1 (library stock concentration (final ~1000-fold dilution): 10 mM)
NF-kB SEAP reporter activity ([2]; agonist: LPS (TLR4) 0.1 ug/mL): 0.802 | NF-kB SEAP reporter activity [2, 6]: 0.875 | NF-kB SEAP reporter activity [2, 7]: 0.764 | NF-kB SEAP reporter activity [2, 8]: 0.771

O=C(Nc1ccc([N+](=O)[O-])cc1Cl)c1cc(Cl)ccc1O
NF-kB SEAP reporter activity [1, 4]: 1 | NF-kB SEAP reporter activity [1, 5]: 1.05

O=C(Nc1cc(C(F)(F)F)cc(C(F)(F)F)c1)c1cc(Cl)ccc1O (library stock concentration (final ~1000-fold dilution): 10 mM)
NF-kB SEAP reporter activity ([3]; agonist: LPS (TLR4) 0.1 ug/mL): 4.53 and 3.94 | NF-kB SEAP reporter activity [3, 6]: 1.84 and 1.74 | NF-kB SEAP reporter activity [3, 7]: 1.25 and 1.03 | NF-kB SEAP reporter activity [3, 8]: 1.99 and 1.13

Cl.NCCOc1ccc(Cl)cc1C(=O)Nc1ccc([N+](=O)[O-])cc1Cl
NF-kB SEAP reporter activity [1, 4]: 1.31 | NF-kB SEAP reporter activity [1, 5]: 0.949

CC(ONC(=O)c1cc(C(F)(F)F)cc(C(F)(F)F)c1)C(=O)Nc1ccc(Cl)cc1 (centres undefined)
NF-kB SEAP reporter activity [1, 4]: 0.98 | NF-kB SEAP reporter activity [1, 5]: 1.4

O=C(Nc1ccncc1)c1cc([N+](=O)[O-])ccc1Cl
NF-kB SEAP reporter activity [1, 4]: 0.837 | NF-kB SEAP reporter activity [1, 5]: 0.684

CC(ONC(=O)c1cc(C(F)(F)F)cc(C(F)(F)F)c1)C(=O)Nc1ccc(Cl)cc1 (centres undefined) (library stock concentration (final ~1000-fold dilution): 10 mM)
NF-kB SEAP reporter activity ([2]; agonist: LPS (TLR4) 0.1 ug/mL): 1.45 | NF-kB SEAP reporter activity [2, 6]: 0.913 | NF-kB SEAP reporter activity [2, 7]: 0.239 | NF-kB SEAP reporter activity [2, 8]: 0.6

Cc1oncc1C(=O)Nc1ccc(C(F)(F)F)cc1
NF-kB SEAP reporter activity [1, 4]: 1.24 | NF-kB SEAP reporter activity [1, 5]: 1.15

O=C(Nc1ccncc1)c1cc([N+](=O)[O-])ccc1Cl (library stock concentration (final ~1000-fold dilution): 10 mM)
NF-kB SEAP reporter activity ([2]; agonist: LPS (TLR4) 0.1 ug/mL): 0.801 | NF-kB SEAP reporter activity [2, 6]: 0.584 | NF-kB SEAP reporter activity [2, 7]: 0.853 | NF-kB SEAP reporter activity [2, 8]: 0.69

O=C(Nc1cc(C(F)(F)F)ccc1C(F)(F)F)c1cc(Br)ccc1O
NF-kB SEAP reporter activity ([1]; library stock concentration (final ~1000-fold dilution): 10 mM, cytotoxicity flag (confluency mask): cytotoxic (confluency <70% of control), agonist: Imiquimod (TLR7) […]): 0.255 | NF-kB SEAP reporter activity ([1]; library stock concentration (final ~1000-fold dilution): 10 mM, cytotoxicity flag (confluency mask): cytotoxic (confluency <70% of control), agonist: MPLA (TLR4) […]): 2.3

Cc1c(-c2ccc(C(N)=O)c3[nH]c4cc(C(C)(C)O)ccc4c23)cccc1-n1cnc2ccccc2c1=O (library stock concentration (final ~1000-fold dilution): 10 mM)
NF-kB SEAP reporter activity ([2]; agonist: LPS (TLR4) 0.1 ug/mL): 1.25 | NF-kB SEAP reporter activity [2, 6]: 1.1 | NF-kB SEAP reporter activity [2, 7]: 0.537 | NF-kB SEAP reporter activity [2, 8]: 0.833

Cc1c(-c2ccc(C(N)=O)c3[nH]c4cc(C(C)(C)O)ccc4c23)cccc1-n1cnc2ccccc2c1=O
NF-kB SEAP reporter activity [1, 4]: 1.76 | NF-kB SEAP reporter activity [1, 5]: 1.37

CC(O)C1C(=O)N2C(C(=O)O)=C(SCCNC=N)CC12.O (centres undefined) (library stock concentration (final ~1000-fold dilution): 10 mM water)
NF-kB SEAP reporter activity ([2]; agonist: LPS (TLR4) 0.1 ug/mL): 1.41 | NF-kB SEAP reporter activity [2, 6]: 1.16 | NF-kB SEAP reporter activity [2, 7]: 1.23 | NF-kB SEAP reporter activity [2, 8]: 1.07

CC(O)C1C(=O)N2C(C(=O)O)=C(SCCNC=N)CC12.O (centres undefined)
NF-kB SEAP reporter activity ([1]; library stock concentration (final ~1000-fold dilution): 10 mM water, cytotoxicity flag (confluency mask): not cytotoxic, agonist: Imiquimod (TLR7) […]): 0.896 | NF-kB SEAP reporter activity ([1]; library stock concentration (final ~1000-fold dilution): 10 mM water, cytotoxicity flag (confluency mask): not cytotoxic, agonist: MPLA (TLR4) […]): 1.02

CCCn1c(NC(=O)c2cccc(C(N)=O)c2)nc2ccccc21
NF-kB SEAP reporter activity [1, 4]: 0.36 | NF-kB SEAP reporter activity [1, 5]: 0.54

CCCn1c(NC(=O)c2cccc(C(N)=O)c2)nc2ccccc21 (library stock concentration (final ~1000-fold dilution): 10 mM)
NF-kB SEAP reporter activity ([2]; agonist: LPS (TLR4) 0.1 ug/mL): 0.482 | NF-kB SEAP reporter activity [2, 6]: 0.333 | NF-kB SEAP reporter activity [2, 7]: 0.143 | NF-kB SEAP reporter activity [2, 8]: 0.205
